This is a sample that favours compounds with a hit; in the whole collection about 2.4% have one here.
ULK1 primary: blocks human autophagy kinase ULK1 | O75385 | AlphaScreen Atg13 phosphorylation by ULK1, luminescence | inhibition, % at 5.96 µM | 30,000 compounds, 1.9% hits | AID 1259251; in the data active = inhibition above about 43%;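 also: 0% = median of compound wells and 100% = no enzyme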
ASK1 inh: inhibitors of human ASK1 kinase | Q99683 | AlphaScreen MKK6 phosphorylation by ASK1, luminescence | inhibition, % at 7.44 µM | 22,000 compounds, 0.99% hits; in the data active = inhibition above about 35%;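 also: 0% = median of compound wells and 100% = no enzyme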
* = called active by the depositor; . = not tested or not shown; ! = not active in a repeat.

SMILES	ULK1 primary	ASK1 inh
Cc1ccccc1OCc1nc2ccc(-c3ccnc(N)n3)cc2[nH]1	43.5*	7.9
COc1ccc(Nc2nc(NCc3cccc(C(F)(F)F)c3)c3cc(OC)c(OC)cc3n2)cc1	-26.4	2.1
Cc1cnc(CNc2cc(-c3ccncc3)nc(-c3ccccn3)n2)nc1	4.9	.
Cn1c(Nc2nc(NCCOc3ccccc3)c3ncn(C4CCCCC4)c3n2)nc2ccccc21	52.3*	-0.8
CC(=O)Nc1ccc(NC(=O)c2cccc(-c3ccc(C(=O)NC4CC4)cc3)c2)cc1	46.9*	9.0
CS(=O)(=O)Nc1ccc(-c2ccnc(Nc3ccc(C(O)(C(F)(F)F)C(F)(F)F)cc3)n2)cc1	32.8	-28.8
CNC(=O)c1ccccc1Nc1cc(Nc2ccc3c(c2)CC(=O)N3C)ncc1C(F)(F)F	83.8*	-4.8
O=C1CCCN1CCCNc1nccc(NCCOc2ccccc2)n1	4.0	-2.4
COc1cc(Nc2ccnc(-c3ccc(N4CCOCC4)nc3)n2)cc(OC)c1OC	73.6*	8.5
c1cc(-n2cnc(N3CCOCC3)n2)ccc1Nc1cc2cc(-c3cn[nH]c3)ccc2cn1	87.3*	-6.2
O=C(c1ccc2c(c1)CC(c1nc3ccc(-c4cn[nH]c4)cc3c(=O)[nH]1)CO2)C1CC1 (centres undefined)	20.6	-17.2
O=P(O)(O)OCC(O)CO (centres undefined)	-5.3	.
Oc1c(Cl)cc(Cl)c2cccnc12	27.1	.
CS(=O)(=O)NC1CCC(Nc2cc(Nc3ccccc3C(N)=O)c(C(F)(F)F)cn2)CC1 (centres undefined)	22.0	-51.9
O=C(Nc1cnccc1N1CCC2(CC1)OCCO2)c1ccc(Br)o1	4.2	2.0
CCC(=N)c1ccc(OC)c2cccc(NC)c12	64.4*	.
Cc1noc(C)c1-c1nc(NCc2ccccc2)c2ncn(-c3ccsc3)c2n1	-4.0	-10.4
c1ccc(OCCNc2ncnc3nc(N4CCN(Cc5ccc6c(c5)OCO6)CC4)[nH]c23)cc1	-5.0	5.5
COc1cc(NC(=O)C2COc3c(cccc3OC)C2)ccc1-c1cn[nH]c1 (centres undefined)	-4.6	-7.8
Clc1cnc(Nc2ccc(-n3cnc(N4CCOCC4)n3)cc2)nc1-c1cn[nH]c1	77.2*	-33.1
O=C(NC1CC1)c1ccc(-c2nc(NC3CC3)c3[nH]cnc3n2)cc1	4.8	-1.8
FC(F)(F)c1ccc(Cn2cnc3c(NCCOc4ccccc4)nc(Nc4ccc(-n5ccnc5)cc4)nc32)cc1	-9.5	10.3
Fc1cc(-c2nc(Nc3ccc(Cn4ccnc4)cc3)ncc2F)cc(N2CCOCC2)c1	25.6	13.3
COc1cccc(OCc2nc3ccc(-c4ccnc(N)n4)cc3[nH]2)c1	62.1*	10.1
COc1cc2c(cnn2-c2cccc(C(=O)NCCN3CCOCC3)c2)cc1Nc1ccccc1	-18.1	-2.8
SMILES	ULK1 primary	ASK1 inh
COc1ccc(C(Cl)=C(c2ccc(OC)cc2)c2ccc(OC)cc2)cc1	-0.3	.
c1ccc(Nc2ccnc(Nc3ccncc3)n2)cc1	17.5	3.4
Clc1cnc(Nc2ccc(-n3cnc(N4CCOCC4)n3)cc2)nc1-c1ccno1	7.5	-28.6
Cc1cnc(-c2ccc(N3CCOCC3)nc2)nc1Nc1ccccc1	43.9*	0.1
c1cc(Cn2ccnc2)cc(Nc2nccc(-c3cncc(N4CCOCC4)c3)n2)c1	79.6*	5.5
O=C(NCCN1CCOCC1)c1cccc(-n2ncc3cc(Nc4ccccc4Br)ccc32)c1	-13.9	23.2
COc1ccccc1N1C(=O)c2cccc3c(C(=O)O)ccc(c23)C1=O	6.7	.
COc1cc2nc(-c3ccc(N4CCOCC4)nc3)nc(Nc3cc(OC)c(OC)c(OC)c3)c2cc1OC	-5.5	0.9
Nc1nccc(-c2ccc3nc(CCOc4ccc(CC(=O)NC5CC5)cc4)[nH]c3c2)n1	11.3	5.9
NCC(O)c1ccc(O)c(O)c1 (centres undefined)	80.3*	.
CS(=O)(=O)Nc1ccc(-c2ccnc(Nc3ccc(-n4cncn4)cc3)n2)cc1	67.2*	7.1
CCN(CC)c1nc(NCc2cccnc2)nc(Nc2ccncn2)n1	6.6	-4.4
NC1CCC(C(=O)Nc2ccc3[nH]ncc3c2)CC1 (centres undefined)	55.1*!	14.3
CNC(=O)c1ccccc1Nc1nc(Nc2ccc(N3CCOCC3)c(Cl)c2)ncc1Cl	58.1*	-26.8
O=C(NC1CC1)c1ccc(-c2nc(NCCN3CCOCC3)c3ncn(-c4ccsc4)c3n2)cc1	2.2	-24.1
NC(=O)c1ccc(Nc2ncc(Cl)c(-c3ccccc3)n2)cc1	31.1	9.4
COc1ccc(-c2nc(NCCN3CCOCC3)c3ncn(CCN4CCCC4=O)c3n2)cc1	3.4	10.5
Cn1cnnc1-c1ccc(Nc2nccc(-c3cc(C#N)cc(N4CCOCC4)c3)n2)cc1	-13.7	11.9
CC(=O)Nc1ccc(Nc2nc(N3CCOCC3)nc3c2ncn3C(C)C)cc1	32.2	2.9
Cc1cnc(-c2ccccc2)nc1Nc1ccc(N2CCOCC2)cc1	8.7	12.7
CC(O)C(O)[C@H]1CNc2nc(N)[nH]c(=O)c2N1 (some centres undefined)	18.9	.

Bioassay records: PubChem BioAssay, The Scripps Research Institute Molecular Screening Center
